In all, about 68,000 sequences were measured (“fluorescence intensity (a.u.)”: median about 9,100, highest 2% from about 16,000 on). This is one part of a sample in which the highest values are shown more often than they occur.

This assay deals with OsWRKY34 (Oryza sativa, UniProt Q0JBA9 1-250). In words: protein-binding microarray (RPBM); PBS, 2% BSA, 51.3 ng/ul salmon testes DNA, 50 uM zinc acetate, 200 nM TF, 25 C, 1 h; high values mean tight binding. Particulars: protein: recombinant; tags: N-terminal polyhistidine and DsRed monomer fusion (pET32a); label: CyDye5-dUTP incorporated in the synthesized complementary strand; 3' TTTTT single-stranded linker to array surface; dsDNA, one strand shown. The method in brief: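 The binding signal is fluorescence intensity per array feature (arbitrary units). Readings came from an Axon 4000B scanner after a washed, 2% BSA-blocked, double-stranded custom Agilent array had been incubated for 1 h at 25 °C with 200 nM protein and 50 µM zinc acetate. The protein was a Ni–NTA-purified transcription factor fused N-terminally to polyhistidine and DsRed, expressed in E. coli BL21-CodonPlus.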
OsWRKY34, sequence (Q0JBA9 entry or part of it): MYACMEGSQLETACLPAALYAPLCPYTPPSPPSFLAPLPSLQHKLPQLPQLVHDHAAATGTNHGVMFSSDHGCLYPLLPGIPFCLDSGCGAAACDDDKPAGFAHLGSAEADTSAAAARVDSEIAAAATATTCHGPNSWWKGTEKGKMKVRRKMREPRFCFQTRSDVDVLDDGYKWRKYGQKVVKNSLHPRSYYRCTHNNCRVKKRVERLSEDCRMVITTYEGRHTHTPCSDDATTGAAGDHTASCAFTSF
Turning to “CCTGTTACCTGTTTGGCTGACTTGGTCAAACACAACTCACCGGAGTCACCTAGTGCAG”, the binding signal is 9460 fluorescence intensity (a.u.).
With “CCTCGGCTCCCATCCACTACCGTTTGCTACTCCGGCGCCGCGGAGTCACCTAGTGCAG” the figure was 10600 fluorescence intensity (a.u.).
With “ACTCGCGATATGCTTGTAACTTGGTTTGGTATTCCATTCTCGGAGTCACCTAGTGCAG” the figure was 9670 fluorescence intensity (a.u.).
With “CGCCGCCGCTCGCCGACGTCGCCGCCATCGCCATTACAGCCGGAGTCACCTAGTGCAG” the figure was 8980 fluorescence intensity (a.u.).
Turning to “GAAGCTTCCTCGTCGTCCTTTGTTGGGTTGGGTTGGGTTGCGGAGTCACCTAGTGCAG”, the binding signal is 21000 fluorescence intensity (a.u.).
Turning to “GCTTGTTGTGGGCTGTGGACTGGGTGTGTGTGTGTGCTTTCGGAGTCACCTAGTGCAG”, the binding signal was 9420 fluorescence intensity (a.u.).
With “GTGTCGGCGGAGGGGCGCGCGGCGGGGTCGGCGGAGGCGCCGGAGTCACCTAGTGCAG” the figure was 8590 fluorescence intensity (a.u.); with “TGGATTTAGGATGTTACTTTGATTTGGGGATTTGGGGTTTCGGAGTCACCTAGTGCAG”, 17200 fluorescence intensity (a.u.); with “TGACGCCGTTAACTTTTTCTCACATATTTGACTATTTGTCCGGAGTCACCTAGTGCAG”, 10900 fluorescence intensity (a.u.).
With “TCTTAAGCGTGTTCATGGGTCTTGTTATGCTCAAGTCAAACGGAGTCACCTAGTGCAG” the figure was 8950 fluorescence intensity (a.u.).
With “AGAGGAGAGGAGGGTTCAGATGTGGTGGGTCTATATAGCGCGGAGTCACCTAGTGCAG” the figure was 9610 fluorescence intensity (a.u.); with “TGGGGTTCTTGTTTTTCTTTTCCGGGATCTTTGGGTGATGCGGAGTCACCTAGTGCAG”, 15900 fluorescence intensity (a.u.); with “GAGGTGGGTGTGGAACTGTGGATGCGGGTCGGGGAGATCGCGGAGTCACCTAGTGCAG”, 16900 fluorescence intensity (a.u.).
With “GACTGGGCCGTTGACCAGACGTGTACCCCACCGGCCAGTCCGGAGTCACCTAGTGCAG”, the binding signal is 9290 fluorescence intensity (a.u.).
On to “GGGATGGGTAGGGGTGGGTTGTGCTGTATTATACTACACCCGGAGTCACCTAGTGCAG”, for which the binding signal was 19200 fluorescence intensity (a.u.).
For “ATAAATTATTAGTACTATTCCATATACTACATTTTCTTCTCGGAGTCACCTAGTGCAG”, the binding signal is 8440 fluorescence intensity (a.u.).
With “GTTTGACACCGTTGACTTTTTTAAATATGTTTGACCGTTTCGGAGTCACCTAGTGCAG” the figure was 25000 fluorescence intensity (a.u.); with “GTTCAGTCACTCGCACGCTCGCTCGATCACCCGGCCGCCGCGGAGTCACCTAGTGCAG”, 10200 fluorescence intensity (a.u.).
For “CCTCTCCTAGGTTAAGTTTTTTTGGGGCGAAGGGAGTATTCGGAGTCACCTAGTGCAG”, the binding signal was 8120 fluorescence intensity (a.u.).
With “CGCCAACTCAACGCTGAAGCCGCTGCCTCACCATCTCGTCCGGAGTCACCTAGTGCAG” the figure was 8780 fluorescence intensity (a.u.).
Take “CGTCTCTTTTATCCTTCTTTTTTTTCCCATTTTTCTTTTTCGGAGTCACCTAGTGCAG”: the binding signal is 11900 fluorescence intensity (a.u.).
For the sequence “TGTTGTCGTCGTCCCTCTTCCTTTCCTTTCCTTTCCTTGCCGGAGTCACCTAGTGCAG”, the binding signal is 8870 fluorescence intensity (a.u.).
With “CCAATGATATGTGCCGAAGTTGTATTTATCGAGAGATATTCGGAGTCACCTAGTGCAG” the figure was 9850 fluorescence intensity (a.u.); with “ACTATTTGGATATCCCATTCCAACGCCATTGCCCTCTGTTCGGAGTCACCTAGTGCAG”, 8280 fluorescence intensity (a.u.); with “TGTTTTTCCTGTGTTTTGCAATCCTCTGTTTTACACTTACCGGAGTCACCTAGTGCAG”, 13000 fluorescence intensity (a.u.).
Take “GAAGTTAGGGTTTGAGGGTTTGGTTCCGGAGGGTAGGGTCCGGAGTCACCTAGTGCAG”: the binding signal is 9850 fluorescence intensity (a.u.).
For the sequence “GATTAGGGTTGTTGCCGGGGTTTGTTTGGTGTTGCGGCGGCGGAGTCACCTAGTGCAG”, the binding signal was 8510 fluorescence intensity (a.u.).
With “TACCTGATTTGTGCATATGTTTCTTTCTGTTTTGCCCTTACGGAGTCACCTAGTGCAG” the figure was 8170 fluorescence intensity (a.u.); with “CCCGGCCCATCTCTCTGGCTCGCACTCCGCCTCCGCCACCCGGAGTCACCTAGTGCAG”, 10500 fluorescence intensity (a.u.).
On to “ATCTATGTTTTTCTGCGGGCCGGGTTGGTTTGTTTCCTACCGGAGTCACCTAGTGCAG”, for which the binding signal is 10300 fluorescence intensity (a.u.).
In the case of “GTATGGTTGGTTGGTTGGTTTGTTGGGTTTCTCCCCGGCCCGGAGTCACCTAGTGCAG”, the binding signal is 33300 fluorescence intensity (a.u.).
With “ATTTCAGGCCCACTAGTCCGCTCTTCCTCTTCTTTTTTTTCGGAGTCACCTAGTGCAG” the figure was 9840 fluorescence intensity (a.u.).
For the sequence “TGTTTGACACCATTGACTTTTTAGTATGTGTTTGACCATTCGGAGTCACCTAGTGCAG”, the binding signal was 13200 fluorescence intensity (a.u.).
With “AGTCCCAAGTCACAACTGACAACAAGGCAACTACTACTACCGGAGTCACCTAGTGCAG” the figure was 8360 fluorescence intensity (a.u.); with “TGTTTGGTGCTGTCGGTACATGGGTGGTGGTTTTTTCTTTCGGAGTCACCTAGTGCAG”, 17500 fluorescence intensity (a.u.).
As for “ACTTTTACATAGAATTTTTTTTTGAACACACCGTTTAGCACGGAGTCACCTAGTGCAG”, the binding signal was 8510 fluorescence intensity (a.u.).
With “ATATGTCAAGTTTGGTGGATATAGTTGTTTGGCCTTTTACCGGAGTCACCTAGTGCAG”, the binding signal was 11700 fluorescence intensity (a.u.).
Turning to “GCATATAATTAGTTTACCATGGCTTTAATCAATCATATGCCGGAGTCACCTAGTGCAG”, the binding signal is 29300 fluorescence intensity (a.u.).
With “TGTGGGACAGGATGGTCACTAATTTCCGGTTTTGGTTTTACGGAGTCACCTAGTGCAG” the figure was 8480 fluorescence intensity (a.u.).
With “TTTCTCACATGTTTGACCATTCGTCTTATTCAAAAATTTTCGGAGTCACCTAGTGCAG” the figure was 12800 fluorescence intensity (a.u.); with “ATTTTTTTTAAAAGTAGTTCTTCTGTTTCATATTATAATACGGAGTCACCTAGTGCAG”, 9230 fluorescence intensity (a.u.).
For the sequence “GGAGGAGGAGCTAGGGTTTCGGATGGGAGGAGGAGGAGGGCGGAGTCACCTAGTGCAG”, the binding signal is 8800 fluorescence intensity (a.u.).
With “TCTCTCTCTCGTGCGTCACCTCCTCGCGTGCTCAGCGCCGCGGAGTCACCTAGTGCAG” the figure was 8780 fluorescence intensity (a.u.).
With “GGAGGGGCGGTGGCCGCCGGCGGCCCGCGCGGCGGGAGCGCGGAGTCACCTAGTGCAG” the figure was 9240 fluorescence intensity (a.u.); with “TTCATTCATATGGTGTAACTTTTTGTCGCTGTAGGATCGCCGGAGTCACCTAGTGCAG”, 8130 fluorescence intensity (a.u.).
With “ACCACGTCCCTTTCCATTTTCCCTTGTTTTTTTTCCTCCTCGGAGTCACCTAGTGCAG” the figure was 11200 fluorescence intensity (a.u.); with “ATGTTTTTCTTTTCTTTCTTCTTTTTTTTGTTTTTGACCTCGGAGTCACCTAGTGCAG”, 11900 fluorescence intensity (a.u.); with “GATTAGAATCCGGGTGGGCTGTTTCCACCACAAGAAACTACGGAGTCACCTAGTGCAG”, 8990 fluorescence intensity (a.u.).
As to “TTTGGTCAAAGTCAAACTGCTTCTAGTTTGACTAAATTTACGGAGTCACCTAGTGCAG”, the binding signal is 17800 fluorescence intensity (a.u.).
With “TACGGGTTAGGGTTTGGGGTTGGGGTCAAGGTAGGAGGGGCGGAGTCACCTAGTGCAG” the figure was 22500 fluorescence intensity (a.u.); with “CCTCTCTTTCTCTCACTCTCTGTGACTCTTGTCTTTTTGTCGGAGTCACCTAGTGCAG”, 8390 fluorescence intensity (a.u.).
With “GCTTTGGTCGGTTGGGGTGGGCTGGATGCGCCTCCGCGCTCGGAGTCACCTAGTGCAG” the figure was 17800 fluorescence intensity (a.u.).
With “GAGACTAATTCCGACCTTGACCAAACCAAACCCTACCAAACGGAGTCACCTAGTGCAG” the figure was 9200 fluorescence intensity (a.u.).
As to “TGAACACACGCACGCAAACCCTACCTCCATGAGTATCTTCCGGAGTCACCTAGTGCAG”, the binding signal is 10500 fluorescence intensity (a.u.).
Turning to “GCCCACCATTTCCCCAAACATTTCCACACATTCCTACAATCGGAGTCACCTAGTGCAG”, the binding signal was 13600 fluorescence intensity (a.u.).
For the sequence “TCATGGGAGCAATTGCGCGATGTTTTTGTTCTTAACTTTCCGGAGTCACCTAGTGCAG”, the binding signal is 8050 fluorescence intensity (a.u.).
“GAATTTTGCTTTGGTTCAACCTTTTTTCTCTTCTTTCTCTCGGAGTCACCTAGTGCAG”: the binding signal is 9740 fluorescence intensity (a.u.).
With “AAAATTCTTGGTCTTCTTGGTCTCGGTTAGTTCGGTTCGACGGAGTCACCTAGTGCAG” the figure was 8110 fluorescence intensity (a.u.); with “CAAATTATGAGCCTGTTCACTTTGATGCTCTTTTCAACCACGGAGTCACCTAGTGCAG”, 8320 fluorescence intensity (a.u.).

The values above are taken from paper PMC7819943, “Rice protein-binding microarrays: a tool to detect cis-acting elements near promoter regions in rice”.
